{"source": "PubChem BioAssay", "key": {"[1]": {"target": "NAD(+) hydrolase SARM1 (Homo sapiens) (UniProt Q6SZW1)", "sequence (Q6SZW1 whole entry, looked up)": "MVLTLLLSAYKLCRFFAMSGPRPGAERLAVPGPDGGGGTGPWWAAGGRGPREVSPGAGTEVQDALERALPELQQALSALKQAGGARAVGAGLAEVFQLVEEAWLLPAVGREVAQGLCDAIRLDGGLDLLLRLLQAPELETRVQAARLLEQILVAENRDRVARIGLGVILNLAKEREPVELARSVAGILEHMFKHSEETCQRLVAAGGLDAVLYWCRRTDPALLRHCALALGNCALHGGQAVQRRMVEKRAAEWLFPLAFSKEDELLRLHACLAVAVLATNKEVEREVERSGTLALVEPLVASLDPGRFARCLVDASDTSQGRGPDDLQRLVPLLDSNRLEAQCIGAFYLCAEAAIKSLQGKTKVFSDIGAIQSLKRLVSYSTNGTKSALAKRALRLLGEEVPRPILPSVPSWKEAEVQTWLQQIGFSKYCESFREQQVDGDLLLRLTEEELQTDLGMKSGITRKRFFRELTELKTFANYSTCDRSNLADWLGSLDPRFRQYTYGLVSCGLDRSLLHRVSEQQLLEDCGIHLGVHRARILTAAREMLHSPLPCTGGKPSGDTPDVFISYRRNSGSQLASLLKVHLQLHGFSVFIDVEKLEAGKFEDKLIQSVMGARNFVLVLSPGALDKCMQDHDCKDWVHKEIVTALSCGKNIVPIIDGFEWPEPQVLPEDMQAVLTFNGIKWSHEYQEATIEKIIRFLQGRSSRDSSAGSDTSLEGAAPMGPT", "assay": "blocking NAD cleavage by SARM1 SAM-TIR – cell lysate, NAD-Glo luminescence (AID 1508614;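 active = compound whose remaining NAD level is above about 45 nM, limit read from the data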)", "details": "SAM-TIR HEK293T lysate NADase, at 1 µM, stronger effect = higher value"}, "[2]": {"target": "Mitogen-activated protein kinase 7 (Homo sapiens) (UniProt Q13164)", "sequence (Q13164 whole entry, looked up, the tested form may be a part)": "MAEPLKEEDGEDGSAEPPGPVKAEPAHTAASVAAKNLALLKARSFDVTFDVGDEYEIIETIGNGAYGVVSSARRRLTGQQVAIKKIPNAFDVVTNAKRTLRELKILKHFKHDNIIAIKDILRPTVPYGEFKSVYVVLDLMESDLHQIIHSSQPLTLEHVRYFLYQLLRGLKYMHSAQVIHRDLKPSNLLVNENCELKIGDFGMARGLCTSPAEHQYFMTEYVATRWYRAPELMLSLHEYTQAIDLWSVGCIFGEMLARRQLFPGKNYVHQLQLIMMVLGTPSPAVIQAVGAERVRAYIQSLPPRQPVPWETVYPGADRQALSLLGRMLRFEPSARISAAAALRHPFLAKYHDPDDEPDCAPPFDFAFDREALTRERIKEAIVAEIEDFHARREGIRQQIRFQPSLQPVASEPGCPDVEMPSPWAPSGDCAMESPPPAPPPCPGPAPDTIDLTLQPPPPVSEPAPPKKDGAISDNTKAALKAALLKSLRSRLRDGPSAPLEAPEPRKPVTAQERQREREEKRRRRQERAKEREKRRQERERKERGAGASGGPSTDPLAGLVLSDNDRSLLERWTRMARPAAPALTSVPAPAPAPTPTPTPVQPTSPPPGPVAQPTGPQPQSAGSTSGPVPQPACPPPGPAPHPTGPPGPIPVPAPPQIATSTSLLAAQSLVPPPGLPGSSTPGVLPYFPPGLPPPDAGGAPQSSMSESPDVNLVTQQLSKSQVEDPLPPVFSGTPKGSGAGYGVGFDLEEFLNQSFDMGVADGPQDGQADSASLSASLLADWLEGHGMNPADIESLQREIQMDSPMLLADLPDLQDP", "assay": "Gal4-ERK5 driven luciferase induction – cell-based, HTS, primary screen (AID 1508626;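 active = luciferase signal above three times the same-plate solvent-only control wells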;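 note: luciferase driven by Gal4-ERK5 fusion binding five Gal4 sites before minimal TATA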)", "details": "HeLa Gal4-ERK5 transactivation, 18 h, at 5 µM, stronger effect = higher value"}, "[3]": {"assay": "galactose survival enhancers in mitochondrial complex I cybrids – cell-based, galactose medium, ATP luminescence, primary screen (AID 1645843);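 note: positive z means more ATP and so rescue of galactose-driven cybrid death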", "details": "complex I mutant cybrid cells, 72 h, stronger effect = higher value"}}, "note": "Where “and” joins values, the source holds several entries; their conditions need not be identical. Equal values may be shown once. Some compounds were tested as several samples or in several runs, with calls that do not always agree. Calls of active or inactive are those of the source.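 Rule for the calls, unless noted: active = z-score of at least 1.8 in each of two replicates, scored against plate mean and spread of sample wells; inactive = the rest.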"}
{"smiles": "CO[C@]12C[C@@H](COC(=O)c3cncc(Br)c3)CN(C)[C@@H]1Cc1cn(C)c3cccc2c13", "values": [{"measurement": "remaining NAD", "setting": "[1]", "result": "10 nM (inactive)"}, {"measurement": "luciferase signal", "setting": "[2]", "result": "56 AU (inactive)"}, {"measurement": "z-score", "setting": "[3]", "result": "1.27 (inactive)"}]}
{"smiles": "CN1Cc2c(N)cccc2C(c2ccccc2)C1", "note": "(configuration not stated)", "values": [{"measurement": "remaining NAD", "setting": "[1]", "result": "17 nM (inactive)"}, {"measurement": "luciferase signal", "setting": "[2]", "result": "88 AU (inactive)"}, {"measurement": "z-score", "setting": "[3]", "result": "-0.015 (inactive)"}]}
{"smiles": "NC(CO)C(=O)NNCc1ccc(O)c(O)c1O", "note": "(configuration not stated)", "values": [{"measurement": "remaining NAD", "setting": "[1]", "result": "10 nM (inactive)"}, {"measurement": "luciferase signal", "setting": "[2]", "result": "132 AU (inactive)"}, {"measurement": "z-score", "setting": "[3]", "result": "-1.5 (inactive) and -0.255 (inactive)"}]}
{"smiles": "CN1CCN(CCCN2c3ccccc3Sc3ccc(Cl)cc32)CC1", "values": [{"measurement": "remaining NAD", "setting": "[1]", "result": "10 nM (inactive)"}, {"measurement": "luciferase signal", "setting": "[2]", "result": "80 AU (inactive)"}, {"measurement": "z-score", "setting": "[3]", "result": "-1.35 (inactive) and -1.42 (inactive)"}]}
{"smiles": "Cc1ccccc1N1C(=O)c2cc(S(N)(=O)=O)c(Cl)cc2NC1C", "note": "(configuration not stated)", "values": [{"measurement": "remaining NAD", "setting": "[1]", "result": "10 nM (inactive)"}, {"measurement": "luciferase signal", "setting": "[2]", "result": "64 AU (inactive)"}, {"measurement": "z-score", "setting": "[3]", "result": "-0.04 (inactive)"}]}
{"smiles": "C=Cc1c(C)c2cc3[nH]c(cc4nc(cc5nc(cc1[nH]2)C(C)=C5CCC(=O)O)C(CCC(=O)O)=C4C)c(C)c3C=C", "values": [{"measurement": "remaining NAD", "setting": "[1]", "result": "10 nM (inactive)"}, {"measurement": "luciferase signal", "setting": "[2]", "result": "56 AU (inactive)"}, {"measurement": "z-score", "setting": "[3]", "result": "-0.23 (inactive)"}]}
{"smiles": "NS(=O)(=O)c1cc2c(cc1Cl)NC(C(Cl)Cl)NS2(=O)=O", "note": "(configuration not stated)", "values": [{"measurement": "remaining NAD", "setting": "[1]", "result": "10 nM (inactive)"}, {"measurement": "luciferase signal", "setting": "[2]", "result": "48 AU (inactive)"}, {"measurement": "z-score", "setting": "[3]", "result": "-0.19 (inactive)"}]}
{"smiles": "CCCC(C(=O)OCCN(CC)CC)(c1ccccc1)c1ccccc1", "values": [{"measurement": "remaining NAD", "setting": "[1]", "result": "10 nM (inactive)"}, {"measurement": "luciferase signal", "setting": "[2]", "result": "60 AU (inactive)"}, {"measurement": "z-score", "setting": "[3]", "result": "-1.28 (inactive)"}]}
{"smiles": "COc1cc(NS(=O)(=O)c2ccc(N)cc2)nc(OC)n1", "values": [{"measurement": "remaining NAD", "setting": "[1]", "result": "10 nM (inactive)"}, {"measurement": "luciferase signal", "setting": "[2]", "result": "48 AU (inactive)"}, {"measurement": "z-score", "setting": "[3]", "result": "-0.135 (inactive)"}]}
{"smiles": "CCCN(CCC)C(=O)C(CCC(=O)O)NC(=O)c1ccccc1", "note": "(configuration not stated)", "values": [{"measurement": "remaining NAD", "setting": "[1]", "result": "10 nM (inactive)"}, {"measurement": "luciferase signal", "setting": "[2]", "result": "108 AU (inactive)"}, {"measurement": "z-score", "setting": "[3]", "result": "0.665 (inactive)"}]}
{"smiles": "CO[C@@]1(NC(=O)CSCC#N)C(=O)N2C(C(=O)O)=C(CSc3nnnn3C)CS[C@@H]21", "values": [{"measurement": "remaining NAD", "setting": "[1]", "result": "10 nM (inactive)"}, {"measurement": "luciferase signal", "setting": "[2]", "result": "108 AU (inactive)"}, {"measurement": "z-score", "setting": "[3]", "result": "0.77 (inactive)"}]}
{"smiles": "CN(Cc1cc(Br)cc(Br)c1N)C1CCCCC1", "values": [{"measurement": "remaining NAD", "setting": "[1]", "result": "10 nM (inactive)"}, {"measurement": "luciferase signal", "setting": "[2]", "result": "56 AU (inactive)"}, {"measurement": "z-score", "setting": "[3]", "result": "-1.71 (inactive)"}]}
{"smiles": "CN1C(C(=O)Nc2ccccn2)=C(O)c2sccc2S1(=O)=O", "values": [{"measurement": "remaining NAD", "setting": "[1]", "result": "10 nM (inactive)"}, {"measurement": "luciferase signal", "setting": "[2]", "result": "180 AU (inactive)"}, {"measurement": "z-score", "setting": "[3]", "result": "-0.07 (inactive)"}]}
{"smiles": "NCCCC(=O)O", "values": [{"measurement": "remaining NAD", "setting": "[1]", "result": "10 nM (inactive)"}, {"measurement": "luciferase signal", "setting": "[2]", "result": "56 AU (inactive)"}, {"measurement": "z-score", "setting": "[3]", "result": "0.26 (inactive)"}]}
{"smiles": "NCCCC[C@H](N[C@@H](CCc1ccccc1)C(=O)O)C(=O)N1CCC[C@H]1C(=O)O", "values": [{"measurement": "remaining NAD", "setting": "[1]", "result": "10 nM (inactive)"}, {"measurement": "luciferase signal", "setting": "[2]", "result": "92 AU (inactive)"}, {"measurement": "z-score", "setting": "[3]", "result": "0.245 (inactive)"}]}
{"smiles": "Nc1c(Br)cc(Br)cc1CNC1CCC(O)CC1", "note": "(configuration not stated)", "values": [{"measurement": "remaining NAD", "setting": "[1]", "result": "10 nM (inactive)"}, {"measurement": "luciferase signal", "setting": "[2]", "result": "84 AU (inactive)"}, {"measurement": "z-score", "setting": "[3]", "result": "-0.32 (inactive) and 0.295 (inactive)"}]}
{"smiles": "NC(=O)c1ncn([C@@H]2O[C@H](CO)[C@@H](O)[C@H]2O)n1", "values": [{"measurement": "remaining NAD", "setting": "[1]", "result": "10 nM (inactive)"}, {"measurement": "luciferase signal", "setting": "[2]", "result": "36 AU (inactive)"}, {"measurement": "z-score", "setting": "[3]", "result": "0.88 (inactive) and 1.56 (inactive)"}]}
{"smiles": "C#CCN(C)Cc1ccccc1", "values": [{"measurement": "remaining NAD", "setting": "[1]", "result": "10 nM (inactive)"}, {"measurement": "luciferase signal", "setting": "[2]", "result": "60 AU (inactive)"}, {"measurement": "z-score", "setting": "[3]", "result": "0.465 (inactive) and 0.37 (inactive)"}]}
{"smiles": "Cc1cn[nH]c1", "values": [{"measurement": "remaining NAD", "setting": "[1]", "result": "10 nM (inactive)"}, {"measurement": "luciferase signal", "setting": "[2]", "result": "44 AU (inactive)"}, {"measurement": "z-score", "setting": "[3]", "result": "0.65 (inactive)"}]}
{"smiles": "COCCCC/C(=N\\OCCN)c1ccc(C(F)(F)F)cc1", "values": [{"measurement": "remaining NAD", "setting": "[1]", "result": "10 nM (inactive)"}, {"measurement": "luciferase signal", "setting": "[2]", "result": "88 AU (inactive)"}, {"measurement": "z-score", "setting": "[3]", "result": "-0.665 (inactive) and -0.645 (inactive)"}]}
{"smiles": "Nc1ccc(N=Nc2ccccc2)c(N)n1", "values": [{"measurement": "remaining NAD", "setting": "[1]", "result": "10 nM (inactive)"}, {"measurement": "luciferase signal", "setting": "[2]", "result": "464 AU (active)"}, {"measurement": "z-score", "setting": "[3]", "result": "-0.225 (inactive)"}]}
{"smiles": "Clc1ccccc1C(c1ccccc1)(c1ccccc1)n1ccnc1", "values": [{"measurement": "remaining NAD", "setting": "[1]", "result": "10 nM (inactive)"}, {"measurement": "luciferase signal", "setting": "[2]", "result": "72 AU (inactive)"}, {"measurement": "z-score", "setting": "[3]", "result": "-1.52 (inactive) and -1.44 (inactive)"}]}
{"smiles": "Cc1nc2sccn2c(=O)c1CCN1CCC(=C(c2ccc(F)cc2)c2ccc(F)cc2)CC1", "values": [{"measurement": "remaining NAD", "setting": "[1]", "result": "10 nM (inactive)"}, {"measurement": "luciferase signal", "setting": "[2]", "result": "152 AU (active)"}, {"measurement": "z-score", "setting": "[3]", "result": "-1.37 (inactive) and -0.82 (inactive)"}]}
{"smiles": "CC1(C)S[C@@H]2[C@H](NC(=O)[C@H](N)c3ccccc3)C(=O)N2[C@H]1C(=O)O", "values": [{"measurement": "remaining NAD", "setting": "[1]", "result": "10 nM (inactive)"}, {"measurement": "luciferase signal", "setting": "[2]", "result": "44 AU (inactive)"}, {"measurement": "z-score", "setting": "[3]", "result": "0.415 (inactive)"}]}
{"smiles": "O=c1[nH]c(=O)n([C@H]2C[C@H](O)[C@@H](CO)O2)cc1F", "values": [{"measurement": "remaining NAD", "setting": "[1]", "result": "10 nM (inactive)"}, {"measurement": "luciferase signal", "setting": "[2]", "result": "12 AU (inactive)"}, {"measurement": "z-score", "setting": "[3]", "result": "1.93 (active)"}]}
{"smiles": "CC[N+](CC)(CC)CCOc1cccc(OCC[N+](CC)(CC)CC)c1OCC[N+](CC)(CC)CC", "values": [{"measurement": "remaining NAD", "setting": "[1]", "result": "10 nM (inactive)"}, {"measurement": "luciferase signal", "setting": "[2]", "result": "216 AU (active)"}, {"measurement": "z-score", "setting": "[3]", "result": "0.34 (inactive) and 0.415 (inactive)"}]}
{"smiles": "C[C@H]1c2cccc(O)c2C(O)=C2C(=O)[C@]3(O)C(O)=C(C(N)=O)C(=O)[C@@H](N(C)C)[C@@H]3[C@@H](O)[C@@H]21", "values": [{"measurement": "remaining NAD", "setting": "[1]", "result": "10 nM (inactive)"}, {"measurement": "luciferase signal", "setting": "[2]", "result": "64 AU (inactive)"}, {"measurement": "z-score", "setting": "[3]", "result": "2.63 (active) and 2.23 (active)"}]}
{"smiles": "CN1CCN2c3ccccc3Cc3ccccc3C2C1", "note": "(configuration not stated)", "values": [{"measurement": "remaining NAD", "setting": "[1]", "result": "10 nM (inactive)"}, {"measurement": "luciferase signal", "setting": "[2]", "result": "48 AU (inactive)"}, {"measurement": "z-score", "setting": "[3]", "result": "-0.385 (inactive) and 2.53 (active) and -0.36 (inactive)"}]}
{"smiles": "COc1cc(C(=O)NCc2ccc(OCCN(C)C)cc2)cc(OC)c1OC", "values": [{"measurement": "remaining NAD", "setting": "[1]", "result": "10 nM (inactive)"}, {"measurement": "luciferase signal", "setting": "[2]", "result": "48 AU (inactive)"}, {"measurement": "z-score", "setting": "[3]", "result": "0.17 (inactive)"}]}
